# In PubChem BioAssay (NCI):
# About 83,000 compounds went through this panel and 20% of them were active in at least one assay; those are over-represented in the sample as a whole.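 Note: values are percent growth. 100 is the growth of untreated cells, values between 100 and 0 indicate rising inhibition; between -100 and 0 indicates cell death.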 A number with no mark means an inactive call. The source made the active and inactive calls. The calls were made as follows: active = growth percent below 10; inactive = the rest.
# Experiments:
# Assay in all cases: NCI-60 one-dose screen, 48 h (100 = growth as untreated, 0 = no growth, -100 = all killed)
# Conditions in all cases: 10 µM unless noted
# NCI-H23 lung = test system: NCI-H23 lung
# NCI-H226 lung = test system: NCI-H226 lung
# NCI-H322M lung = test system: NCI-H322M lung
# HOP-62 NSCLC = test system: HOP-62 NSCLC
# NCI-H460 lung = test system: NCI-H460 lung
# HOP-92 NSCLC = test system: HOP-92 NSCLC
# NCI-H522 lung = test system: NCI-H522 lung
# A549/ATCC NSCLC = test system: A549/ATCC NSCLC
# 786-0 renal = test system: 786-0 renal
# COLO 205 colon = test system: COLO 205 colon
# DU-145 prostate = test system: DU-145 prostate
# K-562 leukemia = test system: K-562 leukemia
# MALME-3M melanoma = test system: MALME-3M melanoma
# MDA-MB-231 breast = test system: MDA-MB-231 breast
# RXF 393 renal = test system: RXF 393 renal
# SF-268 CNS = test system: SF-268 CNS
# SF-295 CNS = test system: SF-295 CNS
# SF-539 CNS = test system: SF-539 CNS
# UACC-257 melanoma = test system: UACC-257 melanoma
# M14 melanoma = test system: M14 melanoma
Compound,growth (NCI-H23 lung),growth (NCI-H226 lung),growth (NCI-H322M lung),growth (HOP-62 NSCLC),growth (NCI-H460 lung),growth (HOP-92 NSCLC),growth (NCI-H522 lung),growth (A549/ATCC NSCLC),growth (786-0 renal),growth (COLO 205 colon),growth (DU-145 prostate),growth (K-562 leukemia),growth (MALME-3M melanoma),growth (MDA-MB-231 breast),growth (RXF 393 renal),growth (SF-268 CNS),growth (SF-295 CNS),growth (SF-539 CNS),growth (UACC-257 melanoma),growth (M14 melanoma)
CCCCCCCC[N+](C)(CCCCCCCC)CCCCCCCC,-97% (active),-86.2% (active),-100% (active),-92.2% (active),-100% (active),-70% (active),-99.9% (active),-100% (active),-95.7% (active),-60.7% (active),-100% (active),86.9%,-91.7% (active),-87% (active),-100% (active),-100% (active),-94.8% (active),-100% (active),-95.2% (active),-94.1% (active)
CNC(=O)Oc1cccc(C(F)(F)F)c1,108%,90%,125%,107%,114%,106%,95.2%,103%,105%,107%,128%,113%,140%,103%,146%,118%,130%,122%,102%,101%
C[C@@H]1O[C@@H](O[C@H]2C[C@@H](O)[C@]3(CO)C4C(CC[C@]3(O)C2)[C@@]2(O)CC[C@H](C3=CC(=O)OC3)[C@@]2(C)C[C@H]4O)[C@H](O)[C@H](O)[C@H]1O (stereo not given in full),-67.1% (active),-72.3% (active),-64.5% (active),-99.5% (active),-75.9% (active),-0.733% (active),-54.4% (active),-91.4% (active),-95.3% (active),-84.2% (active),-94.4% (active),-22.4% (active),-31% (active),-22.5% (active),-26.6% (active),-91.7% (active),-51.5% (active),-80.1% (active),-91.7% (active),-86.2% (active)
Fc1ccc(C2=CCNCC2)cc1,50.2%,86.6%,111%,112%,99.5%,119%,63.1%,113%,78.8%,103%,111%,108%,95.5%,80.7%,97.7%,96.8%,77.8%,93.4%,-21.6% (active),98.9%
COc1cc2c(cc1OCc1ccccc1)C(CC(C)C)=[N+](C)CC2,56.4%,81.2%,97.8%,88.2%,92.1%,77.7%,66.3%,61%,95.6%,56.9%,93.6%,67.2%,85%,93%,93.9%,67.5%,68.2%,76.7%,50%,99.1%
CC1=C(O)[C@@](C)(CCCCC[C@H](C)CCCCc2ccc(O)cc2)OOC1=O,85.2%,107%,94.6%,91.1%,108%,75.2%,64.5%,96.9%,105%,107%,113%,94.4%,87.3%,85.2%,111%,110%,90.4%,101%,89.8%,96.6%
CC1[C@H](C)OC(=O)CC(O)CC(O)CC(O)CCC(O)C(O)C[C@]2(O)CC(O)C(C(=O)O)C(CC(OC3O[C@H](C)[C@@H](O)[C@H](N)[C@@H]3O)/C=C/C=C/C=C/C=C/CC/C=C/C=C/[C@H](C)[C@H]1O)O2 (stereo not given in full),90.8%,99.1%,105%,105%,103%,101%,114%,97.8%,105%,93.7%,96.7%,111%,99.3%,92.9%,107%,109%,102%,96.1%,101%,98.6%
COc1cccc2c1c(C(=O)C(=O)Nc1cc(C)no1)cn2Cc1ccc(F)cc1,78.8%,75.5%,94.7%,64.1%,71.3%,57.4%,72.5%,91.9%,64.1%,95.4%,74.2%,13.4%,69.3%,77.5%,77.4%,64.3%,73.6%,67.2%,81.4%,45.7%
